# Source: PubChem BioAssay AID937 (National Center for Advancing Translational Sciences (NCATS), 2007)
# The other results are listed elsewhere or left out. Results filed as inconclusive are left out. The source made the active and inactive calls. The call rests on the fitted dose curve.
# Biological target: Alpha-synuclein (Homo sapiens) (UniProt P37840)
# Test: Alpha-synuclein ThS binding assay
# Settings: recombinant alpha-synuclein fibrils, ThS fluorescence displacement
# Method: NIH Molecular Libraries Screening Centers Network [MLSCN] NIH Chemical Genomics Center [NCGC] MLSCN Grant: 1 X01 MH079825-01 Assay Provider: Jeffrey A. Kuret, Ohio State University NCGC Assay Overview: Lewy body disease is characterized by the appearance of lesions containing alpha-synuclein. The protein components in these lesions can be induced to form filaments under experimentally tractable times when incubated in vitro with anionic inducers such as alkyl sulfate detergents or fatty acids. […] Here we describe the in vitro fibrillization of alpha-synuclein. Alpha-synuclein was induced to form filaments by incubation overnight at 37 C in the presence of arachidonic acid. A commonly used fluorescent probe for cross#nbeta-sheet structure, Thioflavin S (ThS), was also added to the reactions. […] Small molecules capable of ThS displacement or antagonizing fibrillization result in a decrease in ThS fluorescence, allowing determination of binding affinities for molecules screened.
# NCGC Assay Protocol Summary The assay was performed in 96-well round bottom opaque plates (VWR, West Chester, PA) in 100 uL final volume. […] Fluorescence (ex = 440 nm; em = 485 nm) was measured after brief shaking (10 s) in a FlexStation plate reader (Molecular Devices, Sunnyvale, CA) operated at sensitivity 10, automatic PMT. […]
row,SMILES,outcome
1,O=C(CCCCn1c(=O)[nH]c2ccccc2c1=O)NCc1ccc2c(c1)OCO2,inactive
